Cruzain Triton: blocks cruzain activity in presence of Triton detergent; AID 1478; Potency, µM, without a hit: max response, negative = inhibition, most hits filed as inhibitors; 0.43% of 200,000 active; purified cruzain, Z-FR-AMC fluorescence, 0.01% Triton; P25779;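 note: plate controls were neutral wells for no effect and buffer without enzyme for full effect; nearly all actives have a fitted effect of over 40% in size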
Target sequence (P25779 123-467 limits assumed): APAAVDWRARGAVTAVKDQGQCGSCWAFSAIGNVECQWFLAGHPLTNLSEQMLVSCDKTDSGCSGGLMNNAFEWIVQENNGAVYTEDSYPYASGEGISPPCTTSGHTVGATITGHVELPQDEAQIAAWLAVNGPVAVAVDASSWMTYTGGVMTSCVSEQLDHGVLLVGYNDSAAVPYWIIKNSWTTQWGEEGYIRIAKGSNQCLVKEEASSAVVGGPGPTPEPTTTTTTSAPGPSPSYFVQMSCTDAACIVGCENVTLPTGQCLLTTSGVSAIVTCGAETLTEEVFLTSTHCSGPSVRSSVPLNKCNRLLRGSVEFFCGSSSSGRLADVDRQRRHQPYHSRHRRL
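Cysteine protease activity tested under reducing, mildly acidic conditions (100 mM sodium acetate pH 5.5, 5 mM DTT) plus 0.01% Triton X-100. Cruzain 1.5 nM; substrate Z-FR-AMC 2 uM; 15 min compound preincubation at room temperature.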
Cruzain noTriton: cruzain (T. cruzi) inhibition without detergent; P25779; purified cruzain, Z-FR-AMC fluorescence, no detergent; Potency, µM, for the others: max response, negative = inhibition, most hits filed as inhibitors; 2.3% of 200,000 active;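 note: plate controls were enzyme without inhibitor for no effect and buffer without enzyme for full effect; nearly all actives have a fitted effect of over 40% in size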
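Detergent-free condition (0.00005% Triton X-100) in acetate buffer pH 5.5 with DTT. 1.5 nM enzyme and compound were pre-mixed 15 min, then 2 uM Z-FR-AMC substrate added; reaction progress from fluorescence change between first and third reads (60 s).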
NS1 function inh: influenza NS1 inhibition; Potency, µM (top dose mostly 46.1 µM), for inactives: top-dose activity, positive = more growth; 0.4% of 270,000 active; AID 2326; calls by dose curve; note: actives are rising curves; nearly all actives have a fitted effect of over 50% in size
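Compounds were scored for reversing the slow growth caused by influenza A NS1 in S. cerevisiae, measured by optical density at 600 nm. Assay medium contained 2% galactose at pH 6.0; NS1-free yeast of the same strain were the positive control.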
Papain inh: counter-screen for cruzain inhibitors: papain inhibition. shares compounds with Cruzain Triton. purified papain, Z-FR-AMC fluorescence cleavage. Potency, µM, without a hit: max response, negative = inhibition, actives largely listed as inhibitors. 41% of 410 active;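 note: 0% = no-compound wells and -100% = no-enzyme wells; nearly all actives have a fitted effect of over 35% in size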
Target sequence (P00784 whole entry, looked up): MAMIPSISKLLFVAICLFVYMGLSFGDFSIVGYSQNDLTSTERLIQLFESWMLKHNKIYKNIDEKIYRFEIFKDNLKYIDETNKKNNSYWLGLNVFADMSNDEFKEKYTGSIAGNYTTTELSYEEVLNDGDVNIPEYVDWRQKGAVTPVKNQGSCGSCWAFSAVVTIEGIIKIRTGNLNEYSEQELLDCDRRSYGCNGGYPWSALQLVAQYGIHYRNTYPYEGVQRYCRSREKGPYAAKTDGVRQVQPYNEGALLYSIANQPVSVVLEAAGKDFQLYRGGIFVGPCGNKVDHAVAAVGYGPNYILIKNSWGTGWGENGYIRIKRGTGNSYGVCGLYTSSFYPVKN
Starred values were filed as active, the others as inactive; ? = inconclusive; nt = not tested or not shown; ! = repeats disagree. The full list was thinned out, with hits kept by preference. Unless noted, calls come from the whole dose curve; as a rule, active = well fitted curve in the direction sought with a large enough effect; inconclusive = small, poorly fitted or top-dose-only effect, or another doubt; inactive = no such curve, though single readings can be large; an effect the other way counts as inactive or inconclusive. Potency is the fitted concentration of half-maximal effect.

SMILES | Cruzain Triton | Cruzain noTriton | NS1 function inh | Papain inh
COC(=O)c1c(NC(=S)Nc2ccc(CC(=O)O)cc2)sc(C)c1C | -11% | 8% | 25% | nt
O=C(Nc1ccc2nc(-c3cccs3)[nH]c2c1)c1cccs1 | 3% | 18% | -7% | nt
O=c1[nH]c2ccccc2nc1NCc1ccccc1 | nt | nt | -12% | nt
O=C(Nc1ccc2oc(-c3ccc4ccccc4c3)nc2c1)c1cc(Br)ccc1Cl | 0% | -1% | nt | nt
CCOc1ccc(C2C(C#N)=C(N)SC(N)=C2C#N)c(OCC)c1 | -11% | -1% | -10% | nt
CC(C)(C)OC(=O)N[C@@H](Cc1ccccc1)c1nnc(SCC(=O)O)o1 | 25µM* | -13% | 4% | -21%
O=C1CC(c2ccccc2)Cc2[nH]c(=O)c(-c3nc(-c4cccc(Cl)c4)cs3)cc21 (configuration not stated) | -3% | 0% | nt | nt
CCOc1cccc(-c2nn3c(-c4cc(C)[nH]n4)nnc3s2)c1 | 1% | -4% | -2% | 8%
CCOC(=O)c1cccc(NC(=O)c2cc3sccc3n2Cc2ccc(Cl)cc2)c1 | 4% | 9% | nt | nt
N#Cc1nc(-c2ccco2)oc1N1CCOCC1 | -8% | -10% | 3% | nt
Nc1nc(N)c2nc(-c3ccccc3)c(N)nc2n1 | 32µM*! | 7.9µM*! | ? | 22µM*
CCc1ccc(OCCCCn2c(CCNC(=O)C3CCCCC3)nc3ccccc32)cc1 | nt | nt | nt | 22µM*
O=C(CCCn1c(=O)c2cccn2c2cccnc21)NCc1ccccc1Br | 5% | -4% | nt | nt
CNc1oc(Cc2ccccc2)nc1S(=O)(=O)c1ccccc1 | 3.2µM* | 3.2µM* | 2% | 28µM*
N#Cc1nc(Nc2ccc(-c3ccccc3)cc2)nc(NC2CCCC2)n1 | nt | nt | nt | 3.5µM*
Cc1ccc(S(=O)(=O)c2cn(CC(=O)Nc3ccc4c(c3)OCO4)c3ccc(C)cc3c2=O)cc1 | -6% | ? | nt | nt
CCC(c1nnnn1Cc1ccccc1)N(Cc1ccccc1)Cc1cc2cc(C)ccc2[nH]c1=O (configuration not stated) | nt | nt | nt | -6%
CCc1cnc2c(c1SCc1cc(OC)cc(OC)c1)c(=O)n(C)c(=O)n2C | -1% | -6% | nt | nt
COc1cccc(C2CC(=O)Nc3c2c(=O)n(C)c2nc4ccccc4n32)c1OC (configuration not stated) | -1% | -1% | nt | nt
O=S(=O)(C[C@H](O)C(Cl)(Cl)Cl)NNc1ccccc1 | -7% | 0% | -6% | nt
N#Cc1nc(Nc2ccc(F)cc2)nc(NC2CCCC2)n1 | nt | nt | nt | 0.45µM*
CCCn1c(SCC(=O)N2CC(=O)Nc3ccccc32)nc2ccccc21 | 13µM* | 4% | 5% | 11%
COc1ccc(OC)c(C(=O)c2ccc(C(=O)Nc3ccc(NC(C)=O)cc3)cc2)c1 | nt | nt | 18% | nt
CCc1ccc2[nH]c(=O)c(CN(Cc3cccs3)Cc3nnnn3Cc3ccccc3)cc2c1 | nt | nt | nt | -16%
NS(=O)(=O)c1ccc(N/C=C\C(=O)c2ccc3ccccc3c2)cc1 | 8.9µM* | 6.3µM* | 3% | 6%
SMILES | Cruzain Triton | Cruzain noTriton | NS1 function inh | Papain inh
C1CCN2CC3CC(CN4CCCC[C@@H]34)C2C1 (some centres not stated) | -4% | 6% | nt | nt
Cc1ccccc1C1CC(=O)Oc2cc(C)c(Br)c(C)c21 (configuration not stated) | -4% | 2% | nt | nt
O=C(NCCc1nc2ccccc2n1CCOc1ccccc1)C1CCCCC1 | nt | nt | nt | -19%
CCc1nn(Cc2cccc(F)c2)c(=O)c2cc3cc(C)ccc3n12 | -4% | -9% | nt | nt
CC(C)c1ccc(CNc2nc(-c3ccco3)nn2C(=O)c2ccc([N+](=O)[O-])cc2)cc1 | -1% | -9% | nt | nt
N#Cc1nc(Nc2cccc3ccccc23)nc(NC2CCCC2)n1 | nt | nt | nt | 4.5µM*
Cc1ccc2[nH]c(=O)c(CN(CCCO)Cc3nnnn3Cc3ccccc3)cc2c1 | nt | nt | nt | -5%
COc1ccc(-c2nn3c(-c4ccc(F)cc4)nnc3s2)cc1 | 2% | ? | -3% | nt
O=C(Nc1ccc2c(c1)OCCO2)c1ccc(Cl)cc1 | nt | nt | -22% | nt
COC(=O)C1=C(C)NC(C)=C(C(=O)OCCNCc2ccccc2)C1c1cccc([N+](=O)[O-])c1 (configuration not stated) | -2% | 6% | nt | nt
O=C1OC(/C=C/c2ccc(Cl)cc2)=NC/1=C/c1ccco1 | 2.5µM* | 16µM* | 12% | -15%
CC(=O)Nc1cccc(-c2cn3ccccc3n2)c1 | nt | nt | -3% | nt
COc1ccc(-c2nc(C#N)c(NCCCN3CCOCC3)o2)cc1 | 20µM* | -13% | ? | 4µM*
COc1ccc(/C=N/NC(=O)c2cccnc2)cc1CSc1nc2ccccc2s1 | -6% | ? | 4% | nt
CCOc1ccc2nc(NC3=NCN(Cc4ccco4)CN3)nc(C)c2c1 | -3% | -4% | 6% | nt
CCC12C(=O)C(CC)(C(c3ccccc3)=C1c1ccccc1)[C@@H]1C(=O)N(c3ccc(C)cc3)C(=O)C12 (some centres not stated) | -4% | ? | 7% | nt
CCN(Cc1ccccc1)C(=O)Cn1c(=O)n(-c2ccc(Cl)cc2)c(=O)c2c(C)c(C(=O)N(C)C)sc21 | 3% | 3% | nt | nt
CC(C)(C)NC(=O)COC(=O)CNC(=O)C1CCCCC1 | nt | nt | nt | -23%
CC(C)Cc1nn2c(=O)cc(COC(=O)c3cccc(NC(=O)CCc4ccccc4)c3)nc2s1 | -3% | -12% | nt | nt
COc1ccc(/C=C/C(=O)Nc2ccc(-n3nncc3-c3ccc(Br)cc3)cc2)cc1OC | nt | nt | nt | -20%
Cc1cc(=O)oc2cc(OCC(=O)N3CCOCC3)ccc12 | 8.9µM* | -1% | 13% | 14µM*
CC1=CC(=NOC(=O)/C=C/c2ccccc2)C=C(C)C1=O | 2.2µM* | 2.5µM* | -17% | 10µM*
Cc1nc2cnc(N(C)C)nc2n(CCC#N)c1=O | -1% | 4% | nt | nt
N#Cc1c(-c2ccccc2)cc(-c2ccco2)c(C#N)c1N | -3% | -22% | ? | 8%
COc1ccc(/C=C/C(=O)Nc2ccc(-n3nncc3-c3ccccc3)cc2)cc1OC | 3.2µM* | 16µM* | 10% | -14%
SMILES | Cruzain Triton | Cruzain noTriton | NS1 function inh | Papain inh
COCCn1c(=O)c(CCc2ccccc2)nc2cnc(Nc3cccc(OC)c3)nc21 | 3% | 1% | nt | nt
Cc1ccc2[nH]c(=O)c(CN(CCO)Cc3nnnn3Cc3ccco3)cc2c1 | nt | nt | nt | 1%
CCC(C(=O)NC1CCCCC1)n1c(SCc2ccc(F)cc2)nc2ccncc21 (configuration not stated) | 13µM* | 0% | 2% | -15%
Cc1c(C(=O)NC(Cc2ccccc2)c2nc3ccccc3[nH]2)cccc1[N+](=O)[O-] (configuration not stated) | ? | -25% | -2% | nt
COn1c2c(c3c4nonc4ccc31)CCCC2 | -9% | -3% | -18% | nt
CC(C)CC(=O)OC1C(N2CCOCC2)c2c(ccc(/C=C/C(=O)N3CCOCC3)c2O)OC1(C)C (configuration not stated) | -24% | ? | -4% | 14µM*
Cc1ccc(-c2cc(C(=O)Nc3ccc(S(=O)(=O)Nc4nccs4)cc3)c3ccccc3n2)c(C)c1 | -8% | ? | 18% | nt
Cc1ccccc1-c1nc(CNC(=O)Nc2ccccc2)c(C)o1 | -5% | -3% | nt | nt
O=C(Nc1cccnc1)c1cccc(-c2cc3ccccc3oc2=O)c1 | nt | nt | 4% | nt
COc1cc(C(=O)Nc2ccc(Oc3ncnc4sc(-c5ccccc5)cc34)cc2)cc(OC)c1OC | 1% | 10% | 4% | nt
O=C(NC(=S)Nc1nc(-c2cccc3ccccc23)cs1)c1cc2ccccc2o1 | -3% | 2.5µM* | 11% | 14%
CCC(CC)C(=O)Nc1ccc(OCc2cc(=O)n3c4c(sc3n2)CCCC4)cc1 | -1% | -6% | nt | nt
NC(=O)c1cc[n+](CC2=C(C(=O)O)N3C(=O)[C@@H](NC(=O)[C@@H](c4ccccc4)S(=O)(=O)[O-])[C@H]3SC2)cc1 | -4% | 6% | -12% | nt
N#Cc1nc(NCC2CC2)nc(Nc2ccccc2)n1 | nt | nt | nt | 1.3µM*
CCCCNC(=O)Cn1c(SCc2cccc(C)c2)nc2ccncc21 | nt | nt | nt | -15%
